Experimental data published in PubChem BioAssay (EPA / NIEHS).
Inconclusive results are not listed. Activity calls are given as the source filed them. How the source made its calls, unless noted: active means hit-call score of the fitted dose curve at least 0.9, where 1 is the maximum; inactive means score below 0.9.

Tests used:
[1] = CCTE_Shafer_MEA_acute_spike_number: CCTE's Neural Acute Assay for Total Number of Spikes, Shafer Lab (AID 2284008);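 further: curve fitted for decrease in spike count so AC50 reflects inhibitors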
Outline: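 Read-out is the total spike count over 40 min, expressed as percent change from each well's own pre-treatment baseline and fitted in the loss direction against DMSO. Rat cortical neurons were exposed at 0.03-40 uM on DIV 13 or 15.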

[2] = CCTE_Shafer_MEA_acute_firing_rate_mean: CCTE's Neural Acute Assay for Mean Firing Rate, Shafer Lab (AID 2284009);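 further: analyzed for loss of signal so actives lower firing rate relative to DMSO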
Outline: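 Percent change in well-mean firing rate was derived from extracellular spikes detected at 8x rms noise (300-5000 Hz band-pass) before and after a 40-min compound exposure. Cultures were primary rat cortical neurons, tested at 0.03-40 uM.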

[3] = CCTE_Shafer_MEA_acute_burst_number: CCTE's Neural Acute Assay for Single-Electrode Bursts, Shafer Lab (AID 2284013)
Outline: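 Spontaneous network activity of primary rat cortical neurons was recorded extracellularly on microelectrode arrays at 37 C, with 40-min periods before and during exposure to 0.03-40 uM compound on DIV 13 or 15.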

[4] = CCTE_Shafer_MEA_acute_burst_duration_mean: CCTE's Neural Acute Assay for Mean Burst Duration, Shafer Lab (AID 2284014);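 further: hits are decreases in mean burst duration relative to DMSO controls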
Outline: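 Read-out is the per-well percent change in mean burst duration (first to last spike within a single-electrode burst) between 40-min recordings before and after compound. Cultures were primary rat cortical neurons on MEAs, dosed at 0.03-40 uM on DIV 13 or 15.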

[5] = CCTE_Shafer_MEA_acute_per_burst_spike_number_mean: CCTE's Neural Acute Assay for Average Number of Spikes Per Burst, Shafer Lab (AID 2284015);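 further: hits are decreases in mean spikes per burst versus baseline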
Outline: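 We recorded spontaneous network firing of rat cortical neurons for 40 min before and 40 min during exposure to compound at 0.03-40 uM, at 37 C. Spikes were detected adaptively at 8x rms noise, and the change in average spikes per burst was fitted against DMSO.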

[6] = CCTE_Shafer_MEA_acute_interburst_interval_mean: CCTE's Neural Acute Assay for Mean Interburst Interval, Shafer Lab (AID 2284016);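 further: percent change of mean interburst interval versus each well's own pre-dose baseline; curves fitted for decrease in interburst interval relative to DMSO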
Outline: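 MEA recording of spontaneous network bursting in primary rat cortical cultures; mean interburst interval was compared before and after a 40-min compound exposure (0.03-40 uM) and expressed as percent change, relative to DMSO.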

[7] = CCTE_Shafer_MEA_acute_burst_percentage_mean: CCTE's Neural Acute Assay for Percentage of Spikes in a Burst, Shafer Lab (AID 2284017);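 further: curve fitted for loss of signal so potency reflects decreased burst percentage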
Outline: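 Compounds were tested at 0.03-40 uM on primary rat cortical neuron networks grown over microelectrodes, with at least three wells per compound. Spontaneous firing was recorded for 40 min before and 40 min after dosing, and the change in burst percentage was computed per well.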

[8] = CCTE_Shafer_MEA_acute_burst_percentage_std: CCTE's Neural Acute Assay for Standard Deviation of Burst Percentage, Shafer Lab (AID 2284018);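 further: fitted in the negative direction so actives lower burst percentage SD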
Outline: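 Value is percent change from baseline in the across-electrode SD of spikes-in-bursts percentage, wells with >/= 10 active electrodes. Acute 40-min exposure to 0.03-40 uM on DIV 13 or 15 rat cortical cultures, recorded at 37 C after 40-min baseline.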

[9] = CCTE_Shafer_MEA_acute_per_network_burst_spike_number_mean: CCTE's Neural Acute Assay for Average Number of Spikes in a Network Burst, Shafer Lab (AID 2284019);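 further: curve fitted for loss of signal so actives reduce spikes per network burst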
Outline: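 Read-out is mean spike count per network burst, taken as percent change between a 40-min pre-exposure and a 40-min post-exposure recording per well. Rat primary cortical neurons on MEAs at 37 C, DIV 13 or 15; compounds at 0.03-40 uM.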

[10] = CCTE_Shafer_MEA_acute_per_network_burst_spike_number_std: CCTE's Neural Acute Assay for Standard Deviation of Number of Spikes in a Network Burst, Shafer Lab (AID 2284020);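 further: fitted for decrease in spike-number SD versus DMSO so actives lower it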
Outline: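 Spontaneous network activity of primary rat cortical neurons is recorded extracellularly before and after a 40-min compound exposure (0.03-40 uM) at 37 C. The endpoint is the well's percent change in burst spike-number SD.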

[11] = CCTE_Shafer_MEA_acute_per_network_burst_electrodes_number_mean: CCTE's Neural Acute Assay for Mean Number of Electrodes in a Network Burst, Shafer Lab (AID 2284021);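 further: curves fitted for decreases only so hits reduce electrodes per burst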
Outline: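 Primary rat cortical networks, mwMEA, 37 C. 20 min stabilization, 40 min baseline, compound 0.03-40 uM, 40 min re-record. Wells need >=10 active electrodes; percent change per well, negative fitting direction.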

[12] = CCTE_Shafer_MEA_acute_cross_correlation_area: CCTE's Neural Acute Assay for Area of Cross Correlation, Shafer Lab (AID 2284024);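 further: area under pooled inter-electrode spike cross-correlation near zero lag as percent change from own baseline; curves fitted for loss of cross-correlation area so actives lower synchrony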
Outline: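 Plates equilibrated 20 min at 37 C, then 40 min baseline was recorded, compound was added (0.03-40 uM), and a further 40 min was recorded. Wells needed ≥10 active electrodes (≥5 spikes/min) on exposure day.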

[13] = CCTE_Shafer_MEA_acute_synchrony_index: CCTE's Neural Acute Assay for Synchrony, Shafer Lab (AID 2284027);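 further: network synchrony index of spontaneous spiking in primary rat cortical neurons on MEAs; fitted for loss of signal so actives lower synchrony relative to DMSO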
Outline: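 Primary rat cortical neurons on 48-well MEAs, dosed at 0.03–40 uM on DIV 13 or 15. Spikes are recorded for 40 min at 37C before and after exposure, and synchrony index (0–1) is expressed as percent change from baseline per well.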

[14] = CCTE_Shafer_MEA_dev_firing_rate_mean: CCTE's Neural Network Formation Assay for Mean Firing Rate, Shafer Lab (AID 2284031);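 further: curve fitted for loss of firing so AC50 reflects decreased mean firing rate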
Outline: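 Primary rat cortical neurons on 48-well MEA plates, exposed from plating day 0 with dosing renewed on DIV 5 and 9. Mean well firing rate over active electrodes, recorded days 5, 7, 9, 12, summarised as trapezoidal AUC.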

[15] = CCTE_Shafer_MEA_dev_per_burst_spike_percent: CCTE's Neural Network Formation Assay for Percent of Spikes in a Burst, Shafer Lab (AID 2284032);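 further: fitted as a decrease in burst spike percentage below DMSO baseline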
Outline: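 Rat primary cortical neurons on 16-electrode MEA wells, dosed from plating day 0 for 12 days with renewal on DIV 5 and 9; spikes-in-bursts percentage averaged over bursting electrodes, collapsed as AUC across days 5, 7, 9, 12; loss direction versus DMSO.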

[16] = CCTE_Shafer_MEA_dev_active_electrodes_number: CCTE's Neural Network Formation Assay for Number of Active Electrodes, Shafer Lab (AID 2284040; active means hit-call score of the fitted dose curve at least 0.9, where 1 is the maximum;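 further: potency for loss of active electrodes versus DMSO so lower counts are hits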)
Outline: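 Primary rat cortical neurons on 16-electrode MEA wells, exposed from day 0 through day 12 with compound renewed at DIV 5 and 9 feeds. Active electrodes (mean firing ≥5 spikes/min) counted at DIV 5, 7, 9, 12; trapezoidal AUC across days, loss-of-signal versus DMSO.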

[17] = CCTE_Shafer_MEA_dev_burst_rate: CCTE's Neural Network Formation Assay for Burst Rate, Shafer Lab (AID 2284042)
Outline: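 Developmental network assay measuring how 12-day exposure of rat cortical neuron cultures alters bursting on extracellular MEA recordings. Values are AUC of well-mean burst rate across four recording days, relative to DMSO vehicle.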

[18] = CCTE_Shafer_MEA_dev_bursting_electrodes_number: CCTE's Neural Network Formation Assay for Number of Bursting Electrodes, Shafer Lab (AID 2284043; active means hit-call score of the fitted dose curve at least 0.9, where 1 is the maximum;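 further: potency is for loss of bursting electrodes relative to DMSO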)
Outline: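 Read-out is the per-well number of electrodes bursting at least once every 2 minutes, recorded on days 5, 7, 9 and 12 and collapsed by trapezoidal area under the curve. Cultures were primary rat cortical neurons on MEA plates, treated continuously from plating.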

[19] = CCTE_Shafer_MEA_dev_burst_duration_mean: CCTE's Neural Network Formation Assay for Mean Burst Duration, Shafer Lab (AID 2284045)
Outline: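 Read-out: average first-to-last-spike interval within single-electrode bursts, averaged over bursting electrodes per well, then summarised as area under the curve across days 5, 7, 9 and 12. Developing rat cortical networks were exposed from day 0.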

[20] = CCTE_Shafer_MEA_dev_interburst_interval_mean: CCTE's Neural Network Formation Assay for Mean Interburst Interval, Shafer Lab (AID 2284046);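 further: well-mean interburst interval of bursting electrodes as AUC over four recording days; curve fitted for decrease in interburst interval relative to DMSO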
Outline: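 Network formation assay in primary rat cortical cultures, exposed from DIV 0 to 12. Mean interburst interval per well, integrated as AUC over four recordings.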

[21] = CCTE_Shafer_MEA_dev_inter_network_spike_interval_mean: CCTE's Neural Network Formation Assay for Mean Inter-network Spike Interval, Shafer Lab (AID 2284047)
Outline: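 Compound was given at plating to primary rat cortical neurons and renewed with full medium changes on DIV 5 and 9. Extracellular activity was recorded on days 5, 7, 9, 12; AUC values were fitted for loss relative to DMSO control.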

[22] = CCTE_Shafer_MEA_dev_network_spike_number: CCTE's Neural Network Formation Assay for Number of Network Spikes, Shafer Lab (AID 2284048);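 further: synchronized bursts across electrodes counted on days 5 7 9 12 and integrated as AUC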
Outline: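 Developing networks of primary rat cortical neurons are treated over 12 days starting at plating, with media and compound fully replaced on DIV 5 and 9. Network spike counts from four recording days are integrated as trapezoidal AUC.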

[23] = CCTE_Shafer_MEA_dev_network_spike_peak: CCTE's Neural Network Formation Assay for Mean Number of Electrodes in Network Spike, Shafer Lab (AID 2284049);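 further: fitted for loss of signal meaning fewer electrodes in network spikes than DMSO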
Outline: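 Rat cortical primary culture, 1.5 x 10^5 cells/well, 48-well MEA (16 electrodes/well). Dosing day 0 through DIV 12, full media/compound exchange DIV 5, 9. AxIS adaptive spike detection; AUC over days 5/7/9/12; loss-of-signal vs DMSO.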

[24] = CCTE_Shafer_MEA_dev_spike_duration_mean: CCTE's Neural Network Formation Assay for Mean Spike Duration, Shafer Lab (AID 2284051);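 further: mean network spike duration pooled as area under curve over DIV 5 to 12 recordings; potency for a decrease in mean network spike duration versus DMSO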
Outline: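 With DMSO as baseline, loss of mean network spike duration was scored from extracellular recordings of rat cortical neurons on MEA plates. Exposure spanned plating to DIV 12; the four recording days were collapsed into one AUC value.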

[25] = CCTE_Shafer_MEA_dev_network_spike_duration_std: CCTE's Neural Network Formation Assay for Standard Deviation of Network Spike Duration, Shafer Lab (AID 2284052);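 further: area under curve of spike duration SD across recording days 5 to 12; hits are decreases in network spike duration SD versus DMSO vehicle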
Outline: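 Developing networks of rat cortical neurons were exposed over twelve days in vitro on 48-well MEA plates. Trapezoidal AUC of recordings (DIV 5–12) was analysed for signal loss relative to DMSO vehicle.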

[26] = CCTE_Shafer_MEA_dev_per_network_spike_spike_number_mean: CCTE's Neural Network Formation Assay for Mean Number of Spikes in a Network Spike, Shafer Lab (AID 2284053);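 further: fitted as decrease in spikes per network spike relative to DMSO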
Outline: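 First, rat cortical cells (1.5 x 10^5/well) were seeded onto MEA wells; second, dosing began at plating and was refreshed on DIV 5 and 9; finally, network-spike spike counts across DIV 5–12 were summarized as AUC.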

[27] = CCTE_Shafer_MEA_dev_per_network_spike_spike_percent: CCTE's Neural Network Formation Assay for Percent of Spikes in a Network Spike, Shafer Lab (AID 2284054)
Outline: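 Rat primary cortical cultures, 1.5 x 10^5 cells/well on MEA. Continuous compound exposure d0–12, medium/compound renewed DIV 5, 9. Network-spike spike % (0.05 s peak window), AUC over 4 recordings, DMSO baseline.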

[28] = CCTE_Shafer_MEA_dev_LDH: CCTE's Lactate Dehydrogenase Assay for Cytotoxicity in the Neural Network Formation Assay, Shafer Lab (AID 2284068; active means hit-call score of the fitted dose curve at least 0.9, where 1 is the maximum;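 further: exposure for twelve days from plating with re-dosing on DIV 5 and 9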)
Outline: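 Developing rat cortical networks on MEA plates are exposed to compound for 12 days from plating. LDH activity is measured spectrophotometrically, with DMSO as baseline.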

[29] = CCTE_Shafer_MEA_dev_AB: CCTE's Alamar Blue Assay for Cytotoxicity in the Neural Network Formation Assay, Shafer Lab (AID 2284083; active means hit-call score of the fitted dose curve at least 0.9, where 1 is the maximum;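 further: resazurin reduction fluorescence as viability of cultured neurons; twelve days of exposure from plating with re-dosing on DIV 5 and 9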)
Outline: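 Cytotoxicity companion to the developmental MEA: primary rat cortical neurons, 12-day exposure starting day 0, compound refreshed DIV 5 and 9; resazurin fluorescence, fitted against DMSO vehicle.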

Question: Which results are given for `CC1(C)[C@@H](C=C(Cl)Cl)[C@@H]1C(=O)O[C@@H](C#N)c1ccc(F)c(Oc2ccccc2)c1`?
Answer: AC50 [1]: 2960 nM (active); AC50 [2]: 2970 nM (active); outcome [3]: inactive; outcome [4]: inactive; AC50 [5]: 842 nM (active); AC50 [6]: 2350 nM (active); AC50 [7]: 1950 nM (active); AC50 [8]: 7770 nM (active); AC50 [9]: 1280 nM (active); AC50 [10]: 534 nM (active); AC50 [11]: 1680 nM (active); AC50 [12]: 208 nM (active); AC50 [13]: 512 nM (active); AC50 [14]: 5760 nM (active); AC50 [15]: 15000 nM (active); AC50 [16]: 10200 nM (active); outcome [17]: inactive; AC50 [18]: 15000 nM (active); outcome [19]: inactive; outcome [20]: inactive; outcome [21]: inactive; outcome [22]: inactive; AC50 [23]: 11800 nM (active); AC50 [24]: 6210 nM (active); outcome [25]: inactive; AC50 [26]: 5820 nM (active); AC50 [27]: 15000 nM (active); outcome [28]: inactive; outcome [29]: inactive
